# Experimental data reported in the antibiotic and cytotoxicity screens of Wong et al. (2023).
# About 3,300 (8.5%) of roughly 39,000 compounds were called active. The sample holds actives, similar compounds and a random draw of the others, so the mix is not that of the screen.
# Tested on: HepG2
# Test: cytotoxicity call (relative viability < 0.9)
# Settings: 10 µM
row,Compound,cytotoxicity call
1,C[C@H]1CN([C@@H](C)CO)C(=O)c2cccc(NC(=O)Nc3ccc4c(c3)OCO4)c2O[C@@H]1CN(C)Cc1ccc(-c2ccccc2)cc1,inactive
2,COc1ccc(CN(C)C[C@@H]2OCCCC[C@@H](C)Oc3ccc(NC(=O)Nc4cccc5ccccc45)cc3C(=O)N([C@@H](C)CO)C[C@@H]2C)cc1,inactive
3,C[C@H]1CN([C@@H](C)CO)C(=O)Cc2cc(NC(=O)Nc3ccc(C(F)(F)F)cc3)ccc2O[C@H]1CN(C)C(=O)Nc1ccc(C(F)(F)F)cc1,active
4,C[C@@H]1CN([C@@H](C)CO)C(=O)c2cc(NC(=O)CCCN(C)C)ccc2O[C@H]1CN(C)S(=O)(=O)c1ccc(F)cc1,inactive
5,C[C@@H]1CCCCO[C@@H](CN(C)CC2CC2)[C@H](C)CN([C@H](C)CO)C(=O)c2cc(NC(=O)Nc3ccccc3)ccc2O1,inactive
6,NCc1nnnn1-c1ccc(F)cc1,inactive
7,C[C@H]1CCCCO[C@H](CN(C)S(=O)(=O)c2cn(C)cn2)[C@@H](C)CN([C@@H](C)CO)C(=O)c2cc(NS(=O)(=O)c3cccs3)ccc2O1,inactive
8,C[C@H]1CN([C@@H](C)CO)C(=O)c2cc(NC(=O)CCCN(C)C)ccc2O[C@@H]1CN(C)S(=O)(=O)c1cn(C)cn1,inactive
9,COc1cc2c(cc1OC)CN(CCc1ccc(NC(=O)c3cccc4c(=O)c5cccc(OC)c5[nH]c34)cc1)CC2,inactive
10,C=CCNC(=O)[C@H]1[C@@H]2C(=O)O[C@@H](c3ccccc3)[C@@H](c3ccccc3)N2[C@@H](c2ccc(OCCO)cc2)[C@]12C(=O)Nc1ccc(C#CC3=CCCCC3)cc12,inactive
11,C[C@H](CO)N1C[C@H](C)[C@H](CN(C)Cc2ccc(Oc3ccccc3)cc2)Oc2c(NC(=O)CCCCCC(=O)Nc3ccccc3N)cccc2C1=O,inactive
12,Cc1noc(C)c1NC(=O)Nc1ccc2c(c1)C(=O)N([C@@H](C)CO)C[C@@H](C)[C@H](CN(C)S(=O)(=O)c1cccs1)OCCCC[C@H](C)O2,inactive
13,C[C@@H]1CN([C@H](C)CO)C(=O)c2cc(NC(=O)Nc3ccc(C(F)(F)F)cc3)ccc2O[C@@H](C)CCCCO[C@H]1CN(C)Cc1ccccc1,active
14,C[C@H](CO)N1C[C@H](C)[C@H](CN(C)C(=O)Nc2ccc3c(c2)OCO3)Oc2c(NC(=O)Nc3ccc(C(F)(F)F)cc3)cccc2C1=O,active
15,COc1ccc(S(=O)(=O)Nc2ccc3c(c2)C(=O)N([C@@H](C)CO)C[C@@H](C)[C@H](CN(C)C(=O)Nc2ccc(C(F)(F)F)cc2)OCCCC[C@H](C)O3)cc1,inactive
16,C[C@@H]1CN([C@@H](C)CO)C(=O)c2cc(NC(=O)CCCN(C)C)ccc2O[C@@H]1CN(C)Cc1ccc(C(=O)O)cc1,inactive
17,CC(C)NC(=O)[C@H]1CC[C@@H](n2c(NC(=O)c3ccc(F)cc3)nc3ccc(CN4CCC(C(C)(C)O)CC4)cc32)CC1,active
18,CN1C(=O)c2cc(NC(=O)Nc3ccccc3F)ccc2OC[C@@H]2O[C@H](CC(=O)NCc3ccc(-c4ccccc4)cc3)CC[C@@H]21,inactive
19,CC(C)[C@H](NC(=O)[C@H](C)N(C)C)C(=O)N1CC[C@@H]2Oc3ccc(cc3)/C=C\NC(=O)[C@H](Cc3ccccc3)NC(=O)[C@H]21,inactive
20,NC[C@@](O)(c1ccc(Cl)cc1)c1ccc(-c2cn[nH]c2)cc1,active
21,Cc1ccc(S(=O)(=O)N(C)C[C@H]2Oc3ccc(NC(=O)C4CC4)cc3CC(=O)N([C@@H](C)CO)C[C@@H]2C)cc1,inactive

row,Compound,cytotoxicity call
1,C[C@H](CO)N1C[C@H](C)[C@H](CN(C)C(=O)Nc2ccccc2)OCCCC[C@H](C)Oc2ccc(NC(=O)Nc3ccc4c(c3)OCO4)cc2C1=O,inactive
2,Cc1ccc(S(=O)(=O)N(C)C[C@@H]2Oc3ccc(NS(=O)(=O)c4cn(C)cn4)cc3C(=O)N([C@@H](C)CO)C[C@H]2C)cc1,inactive
3,Nc1nc(=O)n([C@@H]2O[C@H](CO)[C@@H](O)[C@@H]2F)cc1I,inactive
4,C[C@@H]1CN([C@H](C)CO)C(=O)Cc2cc(NC(=O)Nc3cccc4ccccc34)ccc2O[C@H]1CN(C)C(=O)Nc1ccc(F)cc1,inactive
5,C[C@@H]1CN([C@@H](C)CO)C(=O)Cc2cc(NC(=O)Nc3ccc(F)cc3)ccc2O[C@H]1CN(C)Cc1ccc(C(F)(F)F)cc1,active
6,C[C@@H]1CCCCO[C@H](CN(C)C(=O)CCC(F)(F)F)[C@@H](C)CN([C@H](C)CO)C(=O)c2cc(NC(=O)NC3CCCCC3)ccc2O1,inactive
7,O=c1c(O)c(O)cc2cccc(O)c(O)c1-2,active
8,C[C@@H]1CN([C@@H](C)CO)C(=O)Cc2cc(NS(=O)(=O)c3cccs3)ccc2O[C@H]1CN(C)Cc1ccc(Cl)c(Cl)c1,inactive
9,COCC(=O)N(C)C[C@H]1Oc2cc(C#CCN(C)C)ccc2S(=O)(=O)N([C@@H](C)CO)C[C@@H]1C,inactive
10,O=C(C[C@H]1CC[C@@H]2[C@H](COC[C@@H](O)CN2Cc2cccc(C(F)(F)F)c2)O1)NCCc1ccncc1,active
11,C[C@@H]1CCCCO[C@@H](CN(C)C(=O)c2ccncc2)[C@H](C)CN([C@@H](C)CO)C(=O)c2cc(NC(=O)C3CCCCC3)ccc2O1,inactive
12,CC(=O)Nc1cc2c(cc1N)OCCO2,inactive
13,C[C@@H]1CN([C@@H](C)CO)C(=O)c2cccc(NC(=O)Nc3ccc(C(F)(F)F)cc3)c2O[C@@H]1CN(C)C(=O)Nc1ccccc1,inactive
14,C[C@H](CO)N1C[C@H](C)[C@H](CN(C)Cc2ccc(Cl)c(Cl)c2)Oc2ccc(NS(=O)(=O)c3ccc(F)cc3)cc2C1=O,inactive
15,CC(C)NC(=O)Nc1ccc2c(c1)C(=O)N([C@H](C)CO)C[C@H](C)[C@@H](CN(C)Cc1ccc(Cl)c(Cl)c1)OCCCC[C@H](C)O2,inactive
16,CN1C(=O)Cc2cc(NS(C)(=O)=O)ccc21,inactive
17,COCCOC(=O)N1C(=O)[C@@]2(c3ccccc31)[C@H](C(=O)N1CCCCCCC1)[C@H]1C(=O)O[C@H](c3ccccc3)[C@H](c3ccccc3)N1[C@@H]2c1ccccc1OCCO,inactive
18,C[C@@H]1CCCCO[C@@H](CN(C)S(=O)(=O)c2ccc(Cl)cc2)[C@@H](C)CN([C@H](C)CO)C(=O)c2cc(NC(=O)CCC(F)(F)F)ccc2O1,inactive
19,CN1CCN(CCCN2c3ccccc3Sc3ccc(C(F)(F)F)cc32)CC1.Cl.Cl,active
20,O=C(Nc1ccccc1)C1=C[C@H](c2ccc3c(c2)Cc2ccccc2-3)C[C@H](OCc2ccc(CO)cc2)O1,inactive
21,Nc1ncnc2c1ncn2CCO,inactive

row,Compound,cytotoxicity call
1,C[C@@H]1CN([C@H](C)CO)C(=O)c2cc(NC(=O)C3CCCCC3)ccc2O[C@@H](C)CCCCO[C@@H]1CN(C)CC1CCCCC1,active
2,Cc1cc(C(=O)Nc2cccc3c2O[C@@H](CN(C)S(=O)(=O)c2ccc(Cl)cc2)[C@@H](C)CN([C@@H](C)CO)C3=O)n(C)n1,inactive
3,COc1ccc(CN(C)C[C@H]2Oc3ccc(NC(=O)Nc4cccc5ccccc45)cc3C(=O)N([C@@H](C)CO)C[C@H]2C)cc1,inactive
4,C[C@@H]1CN([C@H](C)CO)C(=O)c2cc(NC(=O)Nc3ccc(C(F)(F)F)cc3)ccc2O[C@H]1CN(C)Cc1ccc(C(=O)Nc2ccccc2N)cc1,inactive
5,C[C@H]1CN([C@@H](C)CO)C(=O)c2cccc(NC(=O)C3CC3)c2O[C@H]1CN(C)Cc1ccc(Oc2ccccc2)cc1,inactive
6,C/C=C/c1ccc2c(c1)O[C@H](CN(C)S(=O)(=O)c1ccc(F)cc1)[C@H](C)CN([C@H](C)CO)S2(=O)=O,inactive
7,COc1cccc(S(=O)(=O)Nc2ccc3c(c2)[C@H]2C[C@@H](CC(=O)NCc4ccccc4F)O[C@H](CO)[C@H]2O3)c1,inactive
8,Cc1noc(C)c1S(=O)(=O)N(C)C[C@H]1Oc2ccc(NS(=O)(=O)c3ccccc3)cc2CC(=O)N([C@H](C)CO)C[C@H]1C,inactive
9,Cc1ccc(S(=O)(=O)Nc2ccc3c(c2)C(=O)N([C@@H](C)CO)C[C@H](C)[C@@H](CN(C)Cc2ccc(Cl)c(Cl)c2)O3)cc1,inactive
10,C[C@@H]1CN([C@H](C)CO)S(=O)(=O)c2ccc(C#Cc3ccc(F)cc3)cc2O[C@@H]1CN(C)S(C)(=O)=O,inactive
11,O=C(Nc1cc(Cl)ccc1Cl)c1cc(Br)ccc1NS(=O)(=O)c1ccc(Cl)c([N+](=O)[O-])c1,active
12,C=CC[C@@H](CC(=O)N(CCO)Cc1ccccc1)C(=O)N[C@H](COC(=O)[C@@H](CC=C)Cc1ccc(F)cc1)Cc1c[nH]c2ccccc12,active
13,COc1ccc(NC(=O)N[C@H]2CC[C@@H](CCNC(=O)CN3CCOCC3)O[C@@H]2CO)cc1,inactive
14,C[C@H]1CN([C@@H](C)CO)C(=O)Cc2cc(NC(=O)c3ccncc3)ccc2O[C@H]1CN(C)Cc1ccncc1,inactive
15,Cc1ccc(S(=O)(=O)N[C@@H](Cc2ccccc2)C(=O)NCCCn2cc(CN3C(=O)COC[C@H]3c3ccccc3)nn2)cc1,inactive
16,C[C@@H]1CN([C@H](C)CO)C(=O)c2cc(NS(=O)(=O)c3ccc(Cl)cc3)ccc2O[C@@H]1CN(C)Cc1ccc(Oc2ccccc2)cc1,active
17,C/C=C/c1ccc2c(c1)O[C@@H](CN(C)C(=O)c1ccc3c(c1)OCO3)[C@H](C)CN([C@H](C)CO)S2(=O)=O,inactive
18,CC1=CC(=O)N(c2ccn(C)n2)C1=O,inactive
19,C[C@@H]1CN([C@H](C)CO)C(=O)c2cc(NC(=O)Nc3ccc(F)cc3)ccc2O[C@@H](C)CCCCO[C@@H]1CN(C)Cc1ccc(Cl)c(Cl)c1,inactive
20,C[C@H]1CN([C@@H](C)CO)C(=O)c2cc(NC(=O)Nc3ccccc3)ccc2O[C@H]1CN(C)Cc1ccc(Cl)c(Cl)c1,active
